# Source: PubChem BioAssay
# Active and inactive are the calls of the source.
# How the values were obtained:
# [1] = test system: Plasmodium falciparum Sir2 (PF13_0152, Sir2A); assay: pfSir2 binders on small-molecule microarrays, primary screen, biochemical, small-molecule microarray, 635 nm fluorescence (AID 1098); details: small-molecule microarray binding, fluorescence 635 nm; higher = more signal;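 also: score merges spot fluorescence intensity with its signal-to-noise ratio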
# [2] = small-molecule microarray binders of probe aDKK1, primary screen, biochemical, biotinylated probe, 635/667 nm fluorescence (AID 1099); details: higher = more signal;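 also: score merges 667nm spot fluorescence with signal to noise across triplicate slides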
# [3] = small-molecule microarray binders of probe aCHRDL2, primary screen, biochemical, biotinylated probe, 635/667 nm fluorescence (AID 1100); details: higher = more signal
# [4] = splicing luciferase reporter signal modulators, primary screen, spliceosome inhibition project, cell-based, HEK293, splice +/- reporter (AID 1101); details: luminescence, 24 h, higher = more signal, called active from +8 up or from −8 down;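 also: HEK293 cells carrying a splicing-competent luciferase reporter gene; test concentration not given here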
# [5] = molecular target: Fibroblast growth factor 10 (Homo sapiens) (UniProt O15520); assay: FGF10 binders on small-molecule microarrays, primary screen, biochemical, small-molecule microarray, 635 nm fluorescence (AID 1102); details: FGF10 binding, fluorescence 635 nm, higher = more signal
# [6] = test system: glycogen synthase kinase-3 (GSK3A per assay name; protocol says GSK3B); assay: GSK3 binders on small-molecule microarrays, primary screen, biochemical, small-molecule microarray, 635 nm fluorescence, GSK3A (AID 1103); details: small-molecule microarray binding, fluorescence 635 nm; higher = more signal; also: the record names both GSK3A and GSK3B
# [7] = molecular target: Epidermal growth factor receptor (Homo sapiens) (UniProt P00533); assay: EGFR binders on small-molecule microarrays, primary screen, biochemical, small-molecule microarray, 635 nm fluorescence (AID 1104); details: EGFR binding, higher = more signal;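 also: score merges 667 nm emission intensity with spot signal to noise over triplicate slides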
# [8] = molecular target: Follistatin-related protein 3 (Homo sapiens) (UniProt O95633); assay: FSTL3 binders on small-molecule microarrays, primary screen, biochemical, small-molecule microarray, 635 nm fluorescence (AID 1105); details: FSTL3 binding, higher = more signal;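 also: score merges emission near 667 nm and signal to noise per printed spot across three slides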
# [9] = molecular target: Dickkopf-related protein 1 (Homo sapiens) (UniProt O94907); assay: DKK1 binders on small-molecule microarrays, primary screen, biochemical, small-molecule microarray, 635 nm fluorescence scan (AID 1106); details: DKK1 binding, higher = more signal;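 also: score merges emission near 667 nm with signal to noise over three replicate slides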
# [10] = test system: Inhibin beta A chain (activin A); assay: INHBA (activin A) binders on microarrays, primary screen, biochemical, small-molecule microarray, 635 nm fluorescence scan (AID 1107); details: small-molecule microarray binding, higher = more signal;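 also: mouse activin A protein probed at 4.33 µg/mL on printed slides; score merges bound-protein fluorescence near 667 nm with spot signal-to-noise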
# [11] = test system: Human papillomavirus type 1a protein E7 (residues 44-93); assay: HPV1a E7 fragment binders on microarrays, primary screen, biochemical, small-molecule microarray, residues 44-93, 635 nm fluorescence (AID 1108); details: small-molecule microarray binding, fluorescence 635 nm; higher = more signal;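 also: E7 fragment applied at 1 µg/mL in TBST for 1 h at 4 C; score combines spot fluorescence with its signal to noise ratio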
# [12] = modulators of HCV replicon luciferase signal, primary screen, HCV replication inhibitor project, Huh7 cells, luciferase reporter (AID 1109); details: 48 h, higher = more signal;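 also: huh7 hepatoma cells harbouring a luciferase neomycin HCV replicon reporter; luciferase luminescence as measure of HCV replicon replication; test concentration not given here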
# [13] = molecular target: Left-right determination factor 2 (Homo sapiens) (UniProt O00292); assay: LEFTY2 binders on small-molecule microarrays, primary screen, biochemical, small-molecule microarray, 635 nm fluorescence scan (AID 1110); details: LEFTY2 binding, higher = more signal
# [14] = molecular target: Calmodulin-1 (Homo sapiens) (UniProt P0DP23); assay: CALM1 binders on microarrays, EGTA buffer, profiling panel, biochemical, small-molecule microarray, Cy5-labelled CALM1 (AID 1111); details: Cy5-CALM1 binding fluorescence, higher = more signal;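 also: labelled calmodulin applied in Tris saline Tween buffer holding calcium plus EGTA and DTT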
# [15] = molecular target: Calmodulin-1 (Homo sapiens) (UniProt P0DP23); assay: calcium-bound CALM1 binders on microarrays, profiling panel, artefact control for SMM control-protein annotation, biochemical, small-molecule microarray, Cy5-labelled CALM1, plus calcium (AID 1112); details: Cy5-CALM1 binding fluorescence, higher = more signal;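 also: score merges spot fluorescence with signal to noise from triplicate slides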
# [16] = small-molecule microarray binders of probe aWnt5a, primary screen, biochemical, biotinylated probe, 635/667 nm fluorescence (AID 1113); details: higher = more signal;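 also: score merges 667 nm fluorescence intensity with signal-to-noise per printed feature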
# [17] = small-molecule microarray binders of probe aShh, primary screen, biochemical, biotinylated probe, 635/667 nm fluorescence (AID 1114); details: higher = more signal;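 also: probe is biotin-labelled aShh protein from a stem cell growth factor screen; measures binding of labelled protein to compounds printed on the slide; score merges feature fluorescence at 667 nm with signal-to-noise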
# [18] = small-molecule microarray binders of probe aNog, primary screen, biochemical, biotinylated probe, 635/667 nm fluorescence (AID 1115); details: higher = more signal;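 also: probe is biotinylated aNog protein used at 0.15 µg/mL for 1 h at 4 C; z-score combines 667 nm fluorescence of each spot with its signal to noise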
# [19] = molecular target: Torsin-1A-interacting protein 1 (Homo sapiens) (UniProt Q5JTV8); assay: LAP1 binders from COS7 cell lysate, primary screen, small-molecule microarray, 635/667 nm fluorescence (AID 1116); details: COS7-hLAP1 lysate binding, 635 nm fluorescence, higher = more signal
# [20] = molecular target: Alpha-bungarotoxin (Bungarus multicinctus) (UniProt P60615); assay: alpha-bungarotoxin binders on microarray, profiling panel, artefact control for SMM control protein annotation, biochemical, small-molecule microarray, Alexa647 label, 635/667 nm fluorescence (AID 1117); details: alpha-BTX-A647 binding fluorescence, higher = more signal
# Alpha-bungarotoxin (Bungarus multicinctus), sequence (P60615 whole entry, looked up): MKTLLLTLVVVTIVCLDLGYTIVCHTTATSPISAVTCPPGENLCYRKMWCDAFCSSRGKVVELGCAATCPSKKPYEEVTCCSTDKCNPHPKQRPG
# Left-right determination factor 2 (Homo sapiens), sequence (O00292 whole entry, looked up): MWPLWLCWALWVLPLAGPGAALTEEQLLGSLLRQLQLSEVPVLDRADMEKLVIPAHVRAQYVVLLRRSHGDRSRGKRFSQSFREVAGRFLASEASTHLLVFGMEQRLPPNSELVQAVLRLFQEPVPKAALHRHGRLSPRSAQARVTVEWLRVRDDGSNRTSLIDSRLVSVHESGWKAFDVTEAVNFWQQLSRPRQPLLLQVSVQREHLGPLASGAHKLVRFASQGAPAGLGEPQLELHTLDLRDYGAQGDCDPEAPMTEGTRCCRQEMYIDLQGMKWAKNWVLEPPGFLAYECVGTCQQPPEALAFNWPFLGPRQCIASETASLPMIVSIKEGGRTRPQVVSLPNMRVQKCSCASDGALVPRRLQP
# Epidermal growth factor receptor (Homo sapiens), sequence (P00533 whole entry, looked up): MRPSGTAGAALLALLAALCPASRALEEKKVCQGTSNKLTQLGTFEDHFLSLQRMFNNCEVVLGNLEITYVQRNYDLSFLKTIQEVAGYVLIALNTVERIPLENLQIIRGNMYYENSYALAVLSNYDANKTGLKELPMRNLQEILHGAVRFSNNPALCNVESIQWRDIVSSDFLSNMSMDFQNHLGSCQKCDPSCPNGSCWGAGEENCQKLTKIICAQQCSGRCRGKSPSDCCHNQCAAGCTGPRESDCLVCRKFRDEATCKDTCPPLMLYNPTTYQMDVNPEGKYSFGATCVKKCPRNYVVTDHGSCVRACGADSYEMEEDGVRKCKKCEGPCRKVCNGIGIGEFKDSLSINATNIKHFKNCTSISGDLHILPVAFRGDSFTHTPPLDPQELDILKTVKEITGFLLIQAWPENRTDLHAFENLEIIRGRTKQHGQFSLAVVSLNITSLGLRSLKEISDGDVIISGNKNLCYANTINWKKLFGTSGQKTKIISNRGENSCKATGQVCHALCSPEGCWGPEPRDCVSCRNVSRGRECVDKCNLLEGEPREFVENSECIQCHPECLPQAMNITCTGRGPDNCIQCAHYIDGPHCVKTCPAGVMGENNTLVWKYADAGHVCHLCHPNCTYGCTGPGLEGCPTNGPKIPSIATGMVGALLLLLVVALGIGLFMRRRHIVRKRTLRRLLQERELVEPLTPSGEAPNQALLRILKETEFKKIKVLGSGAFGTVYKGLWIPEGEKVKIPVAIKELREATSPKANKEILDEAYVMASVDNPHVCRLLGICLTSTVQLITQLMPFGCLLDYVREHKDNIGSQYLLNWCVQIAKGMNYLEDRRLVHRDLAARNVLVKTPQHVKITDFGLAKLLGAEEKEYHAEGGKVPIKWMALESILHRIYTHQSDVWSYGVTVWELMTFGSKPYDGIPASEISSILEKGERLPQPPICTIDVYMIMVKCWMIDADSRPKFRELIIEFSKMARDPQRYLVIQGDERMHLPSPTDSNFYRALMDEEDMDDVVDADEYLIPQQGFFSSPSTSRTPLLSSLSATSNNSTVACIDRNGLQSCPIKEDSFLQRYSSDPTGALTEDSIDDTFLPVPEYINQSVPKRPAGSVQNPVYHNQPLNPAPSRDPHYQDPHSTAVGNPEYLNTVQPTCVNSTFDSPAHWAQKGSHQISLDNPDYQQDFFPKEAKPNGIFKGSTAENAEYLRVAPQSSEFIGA
# Torsin-1A-interacting protein 1 (Homo sapiens), sequence (Q5JTV8 whole entry, looked up): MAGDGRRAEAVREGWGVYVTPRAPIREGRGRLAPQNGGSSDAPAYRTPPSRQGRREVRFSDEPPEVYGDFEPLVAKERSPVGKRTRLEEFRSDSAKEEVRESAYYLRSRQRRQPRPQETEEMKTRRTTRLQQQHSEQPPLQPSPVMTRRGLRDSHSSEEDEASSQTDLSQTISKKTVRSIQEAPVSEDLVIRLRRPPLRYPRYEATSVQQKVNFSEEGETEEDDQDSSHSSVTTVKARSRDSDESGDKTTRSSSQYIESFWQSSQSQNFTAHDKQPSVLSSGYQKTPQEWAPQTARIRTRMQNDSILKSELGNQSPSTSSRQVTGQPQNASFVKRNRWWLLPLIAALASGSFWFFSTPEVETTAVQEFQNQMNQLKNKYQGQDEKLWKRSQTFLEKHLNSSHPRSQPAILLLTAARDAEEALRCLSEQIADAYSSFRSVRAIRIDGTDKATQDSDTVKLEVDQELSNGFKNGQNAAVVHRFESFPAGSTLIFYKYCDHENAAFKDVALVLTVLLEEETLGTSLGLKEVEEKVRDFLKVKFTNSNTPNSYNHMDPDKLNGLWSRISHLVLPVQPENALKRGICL
# Follistatin-related protein 3 (Homo sapiens), sequence (O95633 whole entry, looked up): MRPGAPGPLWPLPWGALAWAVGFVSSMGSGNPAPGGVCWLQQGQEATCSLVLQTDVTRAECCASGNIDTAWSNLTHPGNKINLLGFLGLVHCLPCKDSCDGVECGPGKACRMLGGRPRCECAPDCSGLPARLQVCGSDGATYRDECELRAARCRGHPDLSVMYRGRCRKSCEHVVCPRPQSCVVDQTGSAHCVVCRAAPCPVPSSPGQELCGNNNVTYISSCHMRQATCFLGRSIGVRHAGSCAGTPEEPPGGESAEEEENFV
# Dickkopf-related protein 1 (Homo sapiens), sequence (O94907 whole entry, looked up): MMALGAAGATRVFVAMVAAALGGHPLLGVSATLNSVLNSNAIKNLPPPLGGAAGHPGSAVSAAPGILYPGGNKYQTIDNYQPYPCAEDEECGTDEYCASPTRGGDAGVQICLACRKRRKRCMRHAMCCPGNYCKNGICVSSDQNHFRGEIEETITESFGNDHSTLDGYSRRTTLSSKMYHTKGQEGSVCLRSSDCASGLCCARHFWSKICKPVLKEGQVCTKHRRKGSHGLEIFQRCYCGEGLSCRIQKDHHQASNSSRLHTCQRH
# Fibroblast growth factor 10 (Homo sapiens), sequence (O15520 whole entry, looked up): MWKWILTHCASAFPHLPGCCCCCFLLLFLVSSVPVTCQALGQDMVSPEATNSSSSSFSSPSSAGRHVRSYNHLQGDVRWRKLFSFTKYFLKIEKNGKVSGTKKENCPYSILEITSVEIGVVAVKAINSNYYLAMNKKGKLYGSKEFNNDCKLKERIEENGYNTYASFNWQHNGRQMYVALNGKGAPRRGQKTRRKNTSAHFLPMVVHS
SMILES,composite z-score [1],composite z-score [2],composite z-score [3],z-score [4],composite z-score [5],composite z-score [6],composite z-score [7],composite z-score [8],composite z-score [9],composite z-score [10],composite z-score [11],z-score [12],composite z-score [13],composite z-score [14],composite z-score [15],composite z-score [16],composite z-score [17],composite z-score [18],composite z-score [19],composite z-score [20]
CCOc1cc(C(O)C2C=CC3C(=O)N(c4ccccc4)C(=O)C3N2Nc2ccc(C(C)C)cc2)ccc1O (stereo not given),1.5,0.712,1.01,0.21 (inactive),0.726,1.05,0.147,0.912,-0.332,0.73,1.45,-0.517,-0.211,0.983,-0.0316,0.0433,-0.0119,1.2,-0.102,1.91
CN1C(=O)C2C=CC(C(O)C=Cc3ccc([N+](=O)[O-])cc3)N(Nc3ccccc3)C2C1=O (stereo not given),0.967,0.0403,-0.175,1.21 (inactive),0.718,1.15,0.692,1.06,0.587,1.02,1.31,0.599,0.407,0.447,-0.384,0.0182,0.207,-0.175,0.582,0.627
Cc1ccc(/C=C/C=O)cc1,1.21,-0.051,0.44,-0.0631 (inactive),-0.0586,-0.472,-0.817,-0.955,-0.0317,0.579,0.134,0.626,-0.419,0.619,-0.524,-0.213,-0.0146,-0.299,-0.0785,0.185
O=C1O[C@H](c2ccccc2)[C@H](c2ccccc2)N2[C@H]1[C@@H](C(=O)N1CCN(c3ncccn3)CC1)[C@]1(C(=O)Nc3ccc(C#CC4=CCCCC4)cc31)[C@H]2c1ccccc1OCCO,1.7,-0.14,0.259,-1.14 (inactive),1.02,1.3,0.645,1.31,0.71,1.08,0.379,-1.67,0.818,0.858,-0.198,0.212,0.299,0.998,0.201,1.59
COc1ccc([Si](C)(C)[C@@H]2[C@@H](CCO)O[C@]3(C(=O)N(Cc4cccc(N5CCOC5=O)c4)c4ccccc43)[C@H]2C)cc1,0.75,0.644,0.246,-0.871 (inactive),0.415,0.67,0.0548,0.648,0.405,0.593,0.542,-4.17,0.133,1.37,0.924,-0.0704,0.0756,0.36,0.412,1.32
CN1C(=O)C2C=CC(C(O)c3c(F)cccc3Cl)N(NC(=O)OC(C)(C)C)C2C1=O (stereo not given),1.39,0.868,1.09,1.7 (inactive),0.458,0.891,0.307,0.649,-0.438,0.449,1.3,-0.28,-0.0662,2.03,0.498,0.0718,-0.167,1.46,2.03,1.35
COc1cc2c(cc1O)C(c1cccs1)N(Cc1ccc([N+](=O)[O-])o1)CC2 (stereo not given),1.15,0.728,0.27,-0.505 (inactive),0.876,0.0693,-0.033,-0.0839,-0.466,-0.131,0.665,-0.213,-0.333,1.5,0.33,-0.0303,0.155,1.19,-0.194,0.766
CCCCCCc1nc(-c2ccc(-c3ccc(Cl)c(Cl)c3)o2)c(C)c2c1[Si](C(C)C)(C(C)C)OC2,-0.0921,-0.233,-0.102,-1.62 (inactive),-0.57,-0.555,-0.648,-0.374,-0.446,0.375,-0.121,-1.46,-0.127,0.18,0.45,-0.124,-0.123,-0.124,-0.196,0.354
[N-]=[N+]=Nc1ccccc1[C@H]1OC(c2ccc(OCCCO)cc2)=N[C@@]1(Cc1ccccc1)C(=O)N1CCOCC1,1.43,1.14,1.08,0.439 (inactive),1.31,0.921,0.73,1.07,0.477,1.11,1.1,-2.37,0.103,2.25,0.937,-0.0748,0.886,0.88,1.32,1.73
C#CCOc1ccc(C[C@@H](C(=O)OC)N(CC#C)[C@@H](/C=C/C2CC2)[C@H](O)Cc2ccccc2)cc1,-0.103,-0.285,0.846,0.0683 (inactive),-0.327,-0.829,-0.92,-0.806,-0.429,0.899,-0.802,-2.06,-0.336,-1.1,-1.69,-0.2,-0.221,-0.337,0.255,-0.335
O=C(NC1CC1)[C@@H]1c2ccccc2C(=O)N(C2Cc3ccccc3C2)[C@H]1c1ccc(CO)cc1,0.188,-0.053,0.438,0.199 (inactive),0.467,1.3,0.473,0.53,0.951,0.338,1.32,-0.865,0.716,-0.199,-0.253,-0.0512,-0.457,-0.608,0.599,0.154
